From PubChem BioAssay (NCI)
About 83,000 compounds went through this panel and 20% of them were active in at least one assay; those are over-represented in the sample as a whole.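 96-well plates, one dose, 48 hours. Percent growth reported; active if below 10.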 Calls of active or inactive are those of the source.

System: HL-60(TB) leukemia
Assay: NCI-60 one-dose screen, 48 h (100 = growth as untreated, 0 = no growth, -100 = all killed)
Conditions: 10 µM unless noted

SMILES	growth
COc1ccc(N)c(N)c1	84.9% (inactive)
COc1ccc(-c2cc(/C=C/C(=O)c3ccc(N)cc3)[nH]n2)cc1	-23% (active)
CC(O)(CO)c1ccccc1 (configuration not stated)	116% (inactive)
COCCn1cc(-c2csc(-c3cn(C)c4ccc(F)cc34)n2)c2cccnc21	84.7% (inactive)
CC[C@@H](C(=O)[C@@H](C)[C@@H](O)[C@H](C)[C@@H]1O[C@@H]([C@@H](CC)C(=O)ONC(=O)c2ccccc2O)CC[C@@H]1C)C1O[C@]2(C=CC(=O)[C@]3(CC[C@@](C)([C@H]4CC[C@](O)(CC)[C@H](C)O4)O3)O2)[C@H](C)C[C@@H]1C (some centres not stated)	-45.7% (active)
NC(=O)c1cc(I)ccc1NC(=O)COc1ccc(Cl)cc1Cl	76.9% (inactive)
COc1cccc(-c2nc3sccn3c2-c2ccnc(NCCCNS(=O)(=O)c3ccccc3)c2)c1	-12.4% (active)
